From PubChem BioAssay
RORgamma inh = qHTS for inhibitors of ROR gamma transcriptional activity; Drosophila S2 Gal4-RORgamma UAS-luciferase reporter, 20 h; Nuclear receptor ROR-gamma (Mus musculus), P51450; 310,000 tested, 5.4% active; Potency, µM (top dose mostly 53.6 µM), inactives show at the highest dose activity change, negative = inhibition, actives largely listed as inhibitors; further: potency means the concentration at half of the fitted maximal effect; nearly all actives have a fitted effect of over 60% in size
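Schneider cells (Drosophila), stable Gal4 DBD–ROR gamma + UAS-luc; 1 hr cmpd preincubation; Cu2+ induction 700 uM final; 20 hr ambient; luminescence.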
TSHR antag = Antagonists of the Thyroid Stimulating Hormone Receptor: HTS campaign; Thyrotropin receptor (Homo sapiens), P16473; TSHR-expressing cells, TSH-stimulated cAMP HTRF, 2 h; hits give low values; 330,000 tested, 0.2% active; activity change, negative = inhibition, % at 11.5 µM;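 active means activity change below a set negative limit, meaning inhibition stronger than a set level, cut at about -70% in these data; inconclusive means activity change between two set negative limits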
Target sequence (P16473 whole entry, looked up): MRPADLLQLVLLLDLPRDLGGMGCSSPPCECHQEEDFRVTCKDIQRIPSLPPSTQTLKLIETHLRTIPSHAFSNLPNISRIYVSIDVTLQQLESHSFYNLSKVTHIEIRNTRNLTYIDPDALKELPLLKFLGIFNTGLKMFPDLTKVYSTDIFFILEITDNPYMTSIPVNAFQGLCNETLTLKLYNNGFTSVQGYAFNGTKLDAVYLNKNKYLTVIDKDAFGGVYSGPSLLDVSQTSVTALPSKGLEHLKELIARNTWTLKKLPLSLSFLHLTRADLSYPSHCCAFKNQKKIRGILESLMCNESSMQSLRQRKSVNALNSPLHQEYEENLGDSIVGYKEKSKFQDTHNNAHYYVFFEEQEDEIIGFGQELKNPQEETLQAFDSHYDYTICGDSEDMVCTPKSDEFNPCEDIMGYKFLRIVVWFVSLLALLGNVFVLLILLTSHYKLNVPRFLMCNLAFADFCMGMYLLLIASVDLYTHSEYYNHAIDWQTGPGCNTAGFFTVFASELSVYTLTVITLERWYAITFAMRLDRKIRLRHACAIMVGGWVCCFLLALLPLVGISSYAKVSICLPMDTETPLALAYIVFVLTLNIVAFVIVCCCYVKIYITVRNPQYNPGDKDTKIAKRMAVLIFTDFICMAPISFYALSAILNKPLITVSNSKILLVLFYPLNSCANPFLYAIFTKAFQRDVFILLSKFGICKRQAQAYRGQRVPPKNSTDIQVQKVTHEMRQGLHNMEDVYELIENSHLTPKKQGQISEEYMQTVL
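Antagonism was scored as loss of TSH-driven cAMP in TSHR cells, stimulated with 4nM TSH (EC80) for 2 hours at 37 deg C and detected by homogeneous HTRF competition immunoassay.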
ELG1 repair inh = qHTS screen for small molecules that inhibit ELG1-dependent DNA repair in human embryonic kidney (HEK293T) cells expressing luciferase-tagged ELG1; HEK293T ELG1-luciferase reporter, luminescence, 16 h; DNA damage induced by 5-fluorouridine; Potency, µM (highest dose often 46.1 µM), inactives show at the highest dose activity change, negative = inhibition, actives largely listed as inhibitors; 330,000 tested, 2.3% active; further: potency means the concentration at half of the fitted maximal effect; nearly all actives have a fitted effect of over 55% in size
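In this reporter screen, reduction of luminescence relative to DMSO vehicle indicated activity. Compounds and 5-fluorouridine were added together to 2,000 cells per well, incubated for 16 hr at 37 °C, then developed with ONE-Glo.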
VP16 counter = VP16 counterscreen qHTS for inhibitors of ROR gamma transcriptional activity; 310,000 tested, 3.5% active; Drosophila S2 Gal4-VP16 UAS-luciferase, luminescence, 20 h; Potency, µM (highest dose often 53.6 µM), for inactives: at the highest dose activity, negative = inhibition, usual class: inhibitors;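 further: Gal4-VP16 expression switched on by copper sulfate through the metallothionein promoter; potency means the concentration at half of the fitted maximal effect; nearly all actives have a fitted effect of over 50% in size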
Coupling enz = qHTS Assay for Inhibitors of Fructose-1,6-bisphosphate Aldolase from Giardia Lamblia: Coupling assay counterscreen; coupling enzyme system counterscreen, AmpLite Red fluorescence; activity change, negative = inhibition, % at 58.2 µM, hits read low; 290,000 tested, 0.67% active; AID 2472, 2010; in the data active means activity change below about -30%
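Compounds tested against the coupling enzymes alone at 57.5 uM final; readout was AmpLite Red fluorescence (525/598 nm) after 20 min at RT.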
The depositor's hits bear a star; ! = repeats disagree; [ ] = remark or other dose. In the library only some 8% were active in any assay of this set; here they are far more common. Unless noted, the call rests on the fitted dose curve; in most records, active means well fitted curve in the direction sought with a large enough effect; inconclusive means small, poorly fitted or top-dose-only effect, or another doubt; inactive means no such curve, though single readings can be large; an effect the other way counts as inactive or inconclusive. On the % scale 0 is the no-effect control and ±100 the full control effect.

For COc1ccc(NS(=O)(=O)c2cccc(C(=O)N/N=C/c3ccc4c(c3)OCCO4)c2)cc1 the results were RORgamma inh -16.6%, TSHR antag 4.9, ELG1 repair inh 7.0%, VP16 counter 1.7% and Coupling enz 0.5.
N=c1n(CC(=O)c2ccc(Br)s2)c2ccccc2n1Cc1ccccc1 was read as RORgamma inh 10µM*, TSHR antag 3.1, ELG1 repair inh inconclusive, VP16 counter 14.1µM* and Coupling enz 1.3.
`Cc1oc2c(cc(NS(=O)(=O)c3ccc(C(C)C)cc3)c3ccccc32)c1C(=O)O` gave RORgamma inh -0.4%, TSHR antag -12.1, ELG1 repair inh -7.3%, VP16 counter 5.6% and Coupling enz -11.8.
`Cc1nn(C)cc1C(C)NC(=O)c1cc(COc2cccc3cnccc23)on1` (stereo unspecified) gave RORgamma inh inconclusive, TSHR antag -8.0, ELG1 repair inh 18.3µM* and VP16 counter inconclusive.
Screening Nc1c(S(=O)(=O)c2cccs2)c2nc3ccccc3nc2n1/N=C/c1cccc(O)c1 returned RORgamma inh inconclusive, TSHR antag 19.1, ELG1 repair inh 18.4µM*, VP16 counter inconclusive and Coupling enz -0.5.
For CCOCCCNC(=S)Nc1cc(C)cc(C)c1 the results were RORgamma inh 6.31µM*, TSHR antag 10.4, ELG1 repair inh -4.0%, VP16 counter 10µM* and Coupling enz 2.5.
`C[C@@H]1COC(=O)[C@H](CC(=O)OC(C)(C)C)C/C=C\C[C@@H](CC(=O)NCCO)C(=O)N1` gave TSHR antag 14.0 and ELG1 repair inh 28.3%.
Screening Cc1[nH]cnc1C(=O)N/N=C/c1c(Cl)cccc1Cl returned RORgamma inh -20.4%, TSHR antag -1.7, ELG1 repair inh inconclusive, VP16 counter -5.8% and Coupling enz -0.7.
Cc1ccc(S(=O)(=O)N2[C@@H](c3ccc(C(C)(C)C)cc3)C(C(=O)O)=CC[C@H]2c2ccc(C(C)C)cc2)cc1 was read as TSHR antag -7.4 and ELG1 repair inh 16.4µM*.
Screening O=C(Nc1ccccc1)c1ccc(S(=O)(=O)N2CCCCC2)cc1 returned RORgamma inh inconclusive, TSHR antag 1.3, ELG1 repair inh -12.5%, VP16 counter inconclusive and Coupling enz 0.4.
`Cc1ccc(Cc2cnc(NC(=O)c3cccs3)s2)cc1` gave RORgamma inh 3.55µM*, TSHR antag 13.1, ELG1 repair inh inconclusive and VP16 counter 8.91µM*.
Screening CN1CCN(c2ncc3nc(-c4ccccc4)c(=O)n(-c4ccccc4)c3n2)CC1 returned RORgamma inh -10.3%, VP16 counter -9.0% and Coupling enz 1.3.
Screening COc1cc(/C=C/C(=O)c2ccc3c(c2)OCCO3)cc(OC)c1OC returned RORgamma inh inconclusive, TSHR antag -10.4, ELG1 repair inh inconclusive, VP16 counter inconclusive and Coupling enz 2.3.
COc1ccc(S(=O)(=O)N2CCOCC2)cc1NC(=O)COC(=O)CC1CC2CCC1C2 (stereo unspecified) was read as TSHR antag 0.6 and ELG1 repair inh 9.6%.
Screening COc1ccc2nc(NC(=S)N(C)C)sc2c1 returned RORgamma inh 28.8%, TSHR antag -19.0, ELG1 repair inh inconclusive, VP16 counter -27.1% and Coupling enz 3.4.
For Cn1c(=O)c2c(nc(Sc3ncccn3)n2Cc2ccc(Cl)cc2)n(C)c1=O the results were RORgamma inh -38.7%, TSHR antag -4.3, ELG1 repair inh 16.4µM*, VP16 counter 15.8µM* and Coupling enz 0.2.
CCOC(=O)C1=C(C)N=C2c3ccccc3C(=O)C2C1c1ccc(Cl)cc1 (stereo unspecified) was read as RORgamma inh 36.5%, TSHR antag 15.8, ELG1 repair inh 20.6µM*, VP16 counter 1.0% and Coupling enz -5.6.
For COc1ccccc1-c1nc(NCc2cnc(C)cn2)c2ccccc2n1 the results were RORgamma inh -36.7%, VP16 counter 2.1% and Coupling enz -4.7.
For C[C@H](NC(=O)c1nc[nH]c1C(=O)N1CCN(C(=O)OC(C)(C)C)CC1)C(=O)OC(C)(C)C the results were TSHR antag -4.9 and ELG1 repair inh 4.6%.
Screening N#CC(C#N)=C1C=CC=CN1/C(=C\c1ccco1)C(=O)c1ccc(-c2ccccc2)cc1 returned RORgamma inh 3.98µM*, TSHR antag -44.1, ELG1 repair inh inconclusive, VP16 counter 3.16µM* and Coupling enz 1.1.
`COCCNc1cnn(-c2ccccc2)c(=O)c1Cl` gave RORgamma inh 5.8%, TSHR antag -122.2*, ELG1 repair inh inconclusive, VP16 counter -6.8% and Coupling enz 0.2.
Screening COc1cc(CNCc2ccccn2)ccc1OCc1ccccc1Cl returned RORgamma inh 14.1µM*, TSHR antag -4.3, ELG1 repair inh -16.8%, VP16 counter inconclusive and Coupling enz 2.6.
`Cc1cccc(NCc2ccc(O)c3ncccc23)c1C` gave RORgamma inh 7.94µM*, TSHR antag -8.2, ELG1 repair inh 8.4%, VP16 counter inconclusive and Coupling enz -2.8.
`O=C(COc1coc(CN2CCN(c3ccccc3)CC2)cc1=O)NC1CCCCC1` gave TSHR antag 12.3 and ELG1 repair inh -0.3%.
COC(=O)N1N=C(c2ccccc2)CC1(O)C(F)(F)F (stereo unspecified) was read as RORgamma inh -2.2%, TSHR antag 25.2, ELG1 repair inh inconclusive, VP16 counter 1.3% and Coupling enz 1.5.
Screening O=S(=O)(c1ccccc1)c1ncc(C(F)(F)F)cc1Cl returned RORgamma inh 8.91µM*, TSHR antag 2.1, ELG1 repair inh inconclusive, VP16 counter 15.8µM* and Coupling enz 1.8.
`COc1ccc(S(=O)(=O)N(CCc2ccccc2)CC(=O)N/N=C/c2ccc3c(c2)OCO3)cc1` gave RORgamma inh 28.0%, TSHR antag 22.5, ELG1 repair inh 16.4µM*, VP16 counter -1.2% and Coupling enz 2.6.
